The whole screen tested about 200,000 compounds, of which about 25 (0.01%) were called active. About 23% were inconclusive and are not listed. The call rests on the fitted dose curve; in most records, active means well fitted inhibition curve with a large enough effect in the signal ratio, with a control signal flat (not every such curve was filed as active); inconclusive means small, poorly fitted or top-dose-only effect, or effect the other way, or a change in a side signal; inactive means flat fitted curve, though single readings scatter; the % refers to the signal ratio. The sample as a whole holds a higher share of actives than the screen did.
Assay: qHTS Assay for Modulators of Lamin A Splicing
Conditions: HeLa LMNA splicing GFP/RFP minigene ratio, 48 h; series mostly up to 46 µM; ratio change, negative = inhibition: at the top concentration
Text: NCGC Assay Overview: Hutchinson-Gilford Progeria Syndrome (HGPS) is a pediatric premature aging disease caused by a spontaneous mutation in the lamin A/C (LMNA) gene. The mutation activates a cryptic splice site in the LMNA pre-mRNA which results in production of a pre-lamin A protein that cannot be processed properly. The mutant protein accumulates in the nucleus and negatively affects numerous cellular functions. Correction of the splicing defect in HGPS patient cells using a targeted oligonucleotide (exo11) leads to reversal of the cellular disease phenotypes. To identify small molecule modulators of aberrant LMNA splicing, a homogenous assay was constructed in HeLa cells that used a GFP containing minigene to report on correction of aberrant splicing in lamin A and a RFP (DsRed2) to report on cell viability, uniformity and nonspecific effects on the assay signal. This assay was adapted to laser-scanning microplate cytometry (Acumen, TTP Labtech) where miniaturization of the assay to a 1,536-well plate format was possible. References: Bowen, W. P.; Wylie, P. G. Application of Laser-Scanning Fluorescence Microplate Cytometry in High Content Screening. Assay Drug Dev Technol 2006;4:209-221. Scaffidi P, Misteli T. Reversal of the cellular phenotype in the premature aging disease Hutchinson-Gilford progeria syndrome. Nat.
NCGC Assay Protocol Summary: Reagents/Controls: Stable clones expressing DsRed2 and lamin A-EGFP were generated by Cell and Molecular Technologies in S3 HeLa cells. HeLa cells were prepared for the assay when they were 70-90% confluent. The cells were counted and resuspended in Opti-MEM I (no phenol red; Gibco), 2% FBS, 1% penicillin/ streptomycin (Gibco) at concentration of 120 cells/uL concentration. The suspension was passed through a Falcon basket filter with pore size 40um (Beckton Dickson). Control titrations: column […] 1536-well plate contained a sixteen point titration (1:2 dilutions) in duplicate of ancitabine (Sigma: A8598) beginning at 40 uM final concentration. Column 2 contained a sixteen point titration (1:2 dilutions) of cycloheximide beginning at 1.4 mM final concentration. Column 3 contained ancitabine at 40 uM and column 4 contained was the vehicle control (0.5% DMSO final concentration). Assay Steps: 5 uL of HeLa cells were plated in Aurora LoBase black clear bottom (cyclic-olefin polymer) 1536-well plates at a final density of 600 cells/well. Controls and library compounds were added with a 1536-well pin array using the Kalypsys pin-tool. The plates were then incubated for 48 hrs in a cell-culture incubator (37 °C; 5% CO2, 98% humidity). Following incubation the plates were read on the Acumen Explorer using the 488 nm laser. Data was collected on objects between 10 and 100 um in size. Cell objects were defined by a 15 um width x 10 um depth filter. The ratio of the total object intensity in PMT1 (500-530 nm emission; GFP) over PMT3 (575-640 nm emission; RFP) was calculated for analysis. Keywords: NIH Roadmap, MLSCN, MLI, MLSMR, qHTS, NCGC, lamin A, Progeria, RNA splicing.
On the % scale 0 is the no-effect control and ±100 the full control effect; potency means the concentration at half of the fitted maximal effect.

Ratio change, negative = inhibition, inactive:
O=C(CCSCc1cccc(F)c1)NCc1ccccc1 30.8%, COC(=O)c1c(NC(=O)CCCC(=O)O)sc2c1CCCCC2 -7.02%, CCOC(=O)Cn1c(=O)n(-c2ccccc2OC)c2nc(-c3cccc(F)c3)nc(C(N)=O)c21 -9.35%, CC(C)(C)n1nnnc1C(c1ccc(Cl)cc1)N1CCSCC1 (stereo unspecified) -14% [at 46.1 µM], O=C(CNC(=O)c1cc(=O)[nH]c2ccccc12)Nc1ccc(F)c(F)c1 3.5% [at 9.22 µM], COC(=O)C(C)NC(=O)COc1ccc2ccccc2c1 (stereo unspecified) 4.35%, O=C(NCCc1ccccc1)c1cnc2sc(N3CCCC3)nn2c1=O 15.1%, O=C(Nc1ccccc1C(=O)O)c1cc(S(=O)(=O)N2CCCCC2)cs1 5.58%, Cc1ccc(SCC(=O)Nc2ccc3oc(-c4ccccc4F)nc3c2)cc1 28.4%, S=c1[nH]nc(-c2cccs2)n1/N=C/c1cccs1 21.8% [at 9.22 µM], Cc1cccc(N2CCN(C(=O)CCSCc3ccccc3F)CC2)c1C -21.7%, CC(C)CNc1ncnc2c1nnn2C 14%, CCOc1cc(C(=O)Nc2nnc3n2CCS3)cc(OCC)c1OCC -0.322%, Cc1ccc(CSc2nc3cccnc3n2Cc2ccc(C(=O)NC3CC3)cc2)cc1 11%, CCN1CCN(CCCNC(=O)c2ccc3c(c2)sc2nc(-c4ccc(OC)cc4)cn23)CC1 20.5%, COc1cc(C(=O)Nc2cc(C(F)(F)F)ccc2-n2cncn2)cc(OC)c1OC -20%, N#C/C(=C(\O)C(F)(F)F)c1nnc2n1CCCCC2 -13.7%, Cc1cc(C)cc(OCC(=O)O/N=C(\N)Cc2ccc([N+](=O)[O-])cc2)c1 -7.35%, CNc1nc2c(C)cccn2c(=O)c1C=Nc1ccc(OC)cc1 -17.3%, CCCN(CCC)CCNC(=O)c1ccc2c(c1)NC(=O)C(CS(=O)(=O)Cc1cccc(Br)c1)N2 (stereo unspecified) -3.12%, O=C(Nc1nnc(-c2ccco2)o1)c1ccc(S(=O)(=O)N2CCOCC2)cc1 16.1% [at 9.22 µM], O=C(Nc1ccccc1F)C(c1ccccc1)N1Cc2ccccc2C1=O (stereo unspecified) 18.7%, CC(C)(C)NC(=O)COC(=O)c1cc(Cl)ccc1[N+](=O)[O-] -6.76%, COc1ccc(NC(=O)N2CCCn3nc(C)cc32)cc1OC 6.06%, COc1ccc(C2=NN(C(=O)CCC(=O)O)C(c3cccs3)C2)cc1OC (stereo unspecified) 4.17%, Cc1ccc([N+](=O)[O-])c(OCCCNCC(C)O)c1 (stereo unspecified) -18.3%, CCCNC(=O)CCC(=O)N1Cc2ccccc2Oc2ncccc21 8.53%, O=C(CSc1nnc2ccc(-c3ccncc3)nn12)N1CCCCC1 22.1%, CCOc1ccc(-n2cnc3c(=O)[nH]c(N)nc32)cc1 19.4%, Cc1ccc(C)c(N2CCN(S(=O)(=O)c3ccc4c(c3)C(C(C)C)C(=O)N4)CC2)c1 (stereo unspecified) -10.7%, O=C(Cc1ccc(Cl)cc1)NCc1nc(-c2ccccc2)no1 13.3%, Cc1c(CCOC(=O)c2cc([N+](=O)[O-])ccc2Cl)sc[n+]1CCCCS(=O)(=O)[O-] 11.9%, C/C(Cn1nnc2ccccc21)=N\OC(=O)c1cc(F)c(F)cc1Cl 0.235%, Cc1ccsc1C1C(C#N)=C(N)OC2=C1C(=O)CC(C)(C)C2 (stereo unspecified) 3.22% [at 9.22 µM], CC1CN(/C=C/C(=O)C(F)(F)F)CC(C)O1 (stereo unspecified) -0.822%, CCOC(=O)c1c(SCC(=O)Nc2cccc(C)c2C)nc(=O)[nH]c1C -5.72%, COc1ccc(C(C)=O)cc1CSc1nc2nc(C)cc(C)n2n1 11.6%, COc1cc(/C=C/C(=O)OCC(=O)N2CCOCC2)ccc1OCC#N -0.73%, O=C1COc2ccc(C(=O)COC(=O)C3CC(O)CN3S(=O)(=O)c3ccc(Cl)cc3)cc2N1 (stereo unspecified) -23.2%, COc1ccc(Sc2nc(-c3ccccc3)ncc2OC)cc1 15.7%, COc1cccc(CNC(=O)C2CCN(S(=O)(=O)c3ccc4c(ccn4C)c3)CC2)c1 -12.3%, CC(=O)N1CCCc2ccc(NS(=O)(=O)c3ccc(F)cc3F)cc21 6.09%, COc1ccc(SCc2cc(=O)c3ccc(C)c(C)c3[nH]2)cc1 -9.07%, O=C(CC1C(=O)NCCN1Cc1ccc(-c2ccccc2)cc1)NCc1ccncc1 (stereo unspecified) 13.2%, COc1ccc(CNS(=O)(=O)c2cc3c4c(c2)CCN4C(=O)CC3)cc1 -8.87%, COc1cc(NS(=O)(=O)c2ccc3c(c2)OCC(C(=O)N2CCCC2)O3)cc(OC)c1 (stereo unspecified) -0.229%, O=[N+]([O-])c1cc([N+](=O)[O-])c2cccnc2c1O 1.6%, CC(C)CCNC(=O)CSc1nc2ccccc2nc1Cc1ccc(Cl)cc1 -3.3%, CC(=O)c1ccc(NC(=O)CSc2nc(-c3ccccc3F)nc3c2c(=O)n(C)c(=O)n3C)cc1 -9.49%, O=C(CN(c1cccc(Cl)c1)S(=O)(=O)c1ccccc1)NN=C1CCCC1 14.5%, COc1cc2c(C(=O)N3CCN(C)CC3)c(CSc3ccccc3)n(C)c2cc1Br -21.8%, CCOC(=O)c1c(-c2cccc(N)c2)cn2ccccc12 7.28%, CC1(C)CN(c2ccc(-c3ccnc4ncnn34)cc2)C1=O -28.7%, O=C(Nc1ccc2nc(SCC(=O)N3CCc4ccccc43)sc2c1)c1ccccc1F 3.72%, COc1cccc(NC(=S)N(Cc2ccc(C)cc2)Cc2ccccn2)c1 -5.44%, COc1cccc(NC(=O)C(=O)NCC(c2ccc3c(c2)OCO3)N2CCN(C)CC2)c1 (stereo unspecified) 2.28%, Cc1ccc(C(c2nnnn2C(C)(C)C)N2CCc3ccccc3C2)cc1 (stereo unspecified) -3.87% [at 46.1 µM], CC(=O)c1cccc(-n2nnnc2SCC(=O)NNC(=O)C2CCCCC2)c1 7.45% [at 9.22 µM], CCc1nnc2c3ccccc3nc(N3CCN(c4ccc(C)cc4C)CC3)n12 -13.9%, COC(=O)CSc1ncnc2c1cnn2-c1ccc(C)cc1C 0.727%, Cc1ccc(COc2ccc(C(=O)NN)cc2)cc1 -2.54%, COCCNC(=O)c1ccc(-n2c(SCc3cccnc3)nc3ccccc3c2=O)cc1 2.39%, Cc1cccc(NC(=O)c2cc([N+](=O)[O-])ccc2N2CCN(C)CC2)c1 -17.1%, Cc1ccc(-n2nc(C)c3c(C)cc(=O)n(CC(=O)Nc4ccc(C(C)C)cc4)c32)cc1 -0.422%

Potency, active:
CCOC(=O)c1c(-c2cccc(C)c2)csc1NC(=O)c1c(-c2ccccc2)noc1C 0.631 µM, Cn1sc(=O)c2cc(S(=O)(=O)NC3CC3)ccc21 11.2 µM
